Compound activity (PubChem)
S1P4 antag – S1P4 receptor antagonists, primary screen, cell-based. inhibition, % at 4.98 µM. Sphingosine 1-phosphate receptor 4 (Homo sapiens), O95977. 220,000 tested, 0.26% active. AID 1510, 2009. S1P4-expressing cells, antagonist mode, reporter read-out; in the data active means inhibition above about 29%
S1P4 ag – S1P4 receptor agonists, primary screen, cell-based; 220,000 tested, 0.35% active; Sphingosine 1-phosphate receptor 4 (Homo sapiens), O95977; S1P4-expressing cell line, agonist reporter assay; activation, % at 4.98 µM; in the data active means activation above about 11%
EP2 antag – human EP2 receptor antagonists, primary screen, TR-FRET cAMP, C6 glioma cells; Prostaglandin E2 receptor EP2 subtype (Homo sapiens), P43116; C6 glioma cells expressing human EP2; cells stimulated with saturating PGE2; inhibition, % at 25 µM; 260,000 tested, 0.52% active;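 active means percent inhibition above 40 after rounding to a whole number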;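 further: rat C6 glioma host cells with rolipram phosphodiesterase inhibitor present; the protocol text gives 20 µM as final concentration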
Target sequence (P43116 whole entry, looked up): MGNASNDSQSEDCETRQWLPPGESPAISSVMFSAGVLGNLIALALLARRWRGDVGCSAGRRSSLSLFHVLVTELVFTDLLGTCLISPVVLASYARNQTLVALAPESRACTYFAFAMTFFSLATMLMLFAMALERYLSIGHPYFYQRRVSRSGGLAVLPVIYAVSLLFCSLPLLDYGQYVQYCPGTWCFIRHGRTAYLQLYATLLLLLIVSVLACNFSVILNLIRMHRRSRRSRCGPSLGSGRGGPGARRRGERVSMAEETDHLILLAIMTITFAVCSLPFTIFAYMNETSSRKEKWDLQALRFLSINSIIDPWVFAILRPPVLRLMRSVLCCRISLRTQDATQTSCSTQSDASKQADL
S1P3 antag-1 – S1P3 receptor antagonists, primary screen, cell-based. CHO S1P3 NFAT-BLA reporter, FRET fluorescence, antagonist mode. 170,000 tested, 0.27% active. inhibition, % at 4.98 µM. Sphingosine 1-phosphate receptor 3 (Homo sapiens), Q99500;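 active means inhibition above the plate cutoff, the mean inhibition of test wells on that plate plus 3 SD, cut at about 28% in these data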;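 further: cells challenged with S1P at its EC80 of 0.8 µM; blue over green emission ratio from cleaved BLA substrate after 4 h stimulation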
Insulin prom inh – inhibitors of insulin promoter-driven GFP, primary screen, imaging, TRM-6 cells (human fetal islet line), eGFP reporter, cell count; reporter expression induced with tamoxifen; inhibition, % at 2 µM; 130,000 tested, 0.9% active; AID 1273, 2008;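 active means inhibition above the mean plus 3 SD, with well images judged a real hit on visual review, cut at about 60% in these data, passing the limit was not always enough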
EP2 mod – EP2 receptor modulators, cAMP readout, primary screen, cell-based, HTRF cAMP, PGE2 stimulation | induction, % at 25 µM | Prostaglandin E2 receptor EP2 subtype (Homo sapiens), P43116 | 260,000 tested, 0.83% active | EP2-expressing cells, cAMP HTRF FRET, PGE2 co-stimulation;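 active means compounds whose cAMP rise, as percent of the full-agonist control response, exceeds 60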;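 further: rat C6 glioma line stably carrying human EP2 under a CMV promoter; the protocol text gives 20 µM as final concentration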
S1P3 antag-2 – S1P3 receptor antagonists, retest, confirmation, cell-based; shares compounds with S1P3 antag-1; CHO S1P3 NFAT-BLA reporter, FRET, antagonist mode; inhibition, % at 4.98 µM; 240 tested, 30% active;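 active means inhibition above the hit threshold that was computed for the earlier primary screen, cut at about 30% in these data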
A number is an active result; . = inactive; / = not tested or not shown; ! = not active in a repeat. Shown are actives, neighbours in structure and some others; about 2.4% of the full set was active somewhere.

SMILES	S1P4 antag	S1P4 ag	EP2 antag	S1P3 antag-1	Insulin prom inh	EP2 mod	S1P3 antag-2
COc1ccc(C(N)c2nccn2C)cc1 (stereo unspecified)	/	/	.	/	/	.	/
COc1ccc(C(=O)N/N=C/c2cn[nH]c2-c2ccc(OC)cc2OC)cc1	.	.	.	.	66	.	/
CCn1c(CSc2nc(C)cc(C)n2)nnc1SCc1ccc(C)cc1	/	/	.	/	/	.	/
Cc1cc2cc(CN(Cc3cccs3)S(=O)(=O)c3ccc(Cl)cc3)c(=O)[nH]c2cc1C	/	/	.	/	/	.	/
CC1=[N+](C)c2c(ccc3cccnc23)C1(C)C	.	.	.	29.1	/	.	.
Clc1ccc(-c2ccc(-c3nn4c(-c5ccco5)nnc4s3)o2)cc1	.	.	.	.	.	/	/
O=C1c2cccc3c(N4CCCCC4)ccc(c23)C(=O)N1c1cccc(O)c1	.	.	.	51.1	.	.	45.0
COc1ccccc1CN(CCCn1ccnc1)Cc1ccc(Cl)c(F)c1	/	/	.	/	/	.	/
Cc1nc(C(C)NC(=O)CCc2nnc(-c3ccsc3)o2)cs1 (stereo unspecified)	.	.	.	37.8	/	.	.
COc1ccc(C(CC(=O)c2ccc(C)cc2)Nc2ccc([N+](=O)[O-])cc2)cc1 (stereo unspecified)	.	.	.	43.9	.	.	79.4
O=C(Nc1ccc2c(c1)OCCO2)c1nc2c(nnn2Cc2ccccc2Cl)c(=O)[nH]1	/	/	.	/	/	.	/
Cc1cc(C(=O)CN2C(=O)C(=O)N(Cc3ccccc3)C2=O)c(C)n1CC1COc2ccccc2O1 (stereo unspecified)	.	.	.	.	.	.	/
COc1ccc2[nH]c3c(NCCC4=CCCCC4)ncnc3c2c1	.	.	74.5	.	65.0	.	/
CSc1ccccc1C(=O)NCCOc1cccc(C)c1	.	.	.	38.9	/	.	.
O=C(c1cnc2ccc3ccccc3c2c1)c1cc(F)ccc1O	.	.	.	31.9	/	.	.
CCCc1nnc(NC(=O)COCC)s1	/	/	.	/	/	.	/
O=C(/C=C/c1ccc2c(c1)OCO2)N1CCC(Cc2ccccc2)CC1	/	/	.	/	/	.	/
O=C(Nc1ccccc1)C(c1ccccc1)C1CCCC1 (stereo unspecified)	.	.	.	52.4	.	.	48.2
Cn1c(-c2c(N)n(C3CCCC3)c3nc4ccccc4nc23)nc2ccccc21	.	.	.	75	.	.	/
O=[N+]([O-])c1cccc(-c2ncc3ccccn23)c1	.	.	.	.	.	.	/
CN(Cc1ccccc1)CC(O)COc1ccc(CNCCc2cccnc2)cc1 (stereo unspecified)	.	.	.	30.8	/	.	.
CCOc1ccccc1/C=C(\NC(=O)c1ccccc1)C(=O)NCCC(=O)O	.	.	.	.	.	.	/
CCCCCCCCn1ccc(=N)cc1	.	.	.	34.6	/	.	.
CCOC(=O)c1ccc(Oc2cn[nH]c2-c2ccc(O)cc2O)cc1	.	.	.	29.0	/	.	.
O=C(O)CC(CC(=O)Nc1ccc(F)c(Cl)c1)c1ccc(Cl)cc1Cl (stereo unspecified)	.	.	.	59.1	/	.	.
SMILES	S1P4 antag	S1P4 ag	EP2 antag	S1P3 antag-1	Insulin prom inh	EP2 mod	S1P3 antag-2
O=C(CN1CCN(Cc2ccccc2)CC1)NCCNc1ccc([N+](=O)[O-])cn1	.	.	.	50.6	.	.	.
COc1ccc2[nH]c(=O)c(CN(C(=O)C(C)C)c3ccccc3C)cc2c1	/	/	.	/	/	.	/
Cc1cccnc1NC(=O)c1ccc(F)cc1	/	/	.	/	/	.	/
CCOc1ccccc1NC(=O)c1nc(-c2ccccc2)oc1C	.	.	.	.	/	63.1	/
CCCn1c(C)cc(/C=C(\C#N)C(=O)OCC(=O)Nc2ccc(OC)c(Cl)c2)c1C	.	.	.	92.1	/	.	.
Cc1onc(-c2ccccc2)c1C(=O)Nc1ccncc1	.	.	.	.	.	.	/
Cc1ccc(OCc2nn3c(-c4ccco4)nnc3s2)cc1	.	.	.	.	.	63.1	/
CN(C)c1ccc(/C=C(/C(=O)c2ccc(Cl)cc2Cl)n2cncn2)cc1	.	.	.	.	.	.	/
Cc1cc(C)cc(Nc2nc3c(S(=O)(=O)c4ccccc4)nnn3c3ccccc23)c1	.	.	.	.	.	.	/
Fc1ccc(-c2n[nH]c(=S)c3ccccc23)cc1	.	.	.	65.0	.	.	.
CC[C@@H]1C=C(C)C[C@H](C)C[C@H](OC)[C@H]2O[C@@](O)(C(=O)C(=O)N3CCCC[C@H]3C(=O)O[C@H](/C(C)=C/[C@@H]3CC[C@@H](O)[C@H](OC)C3)[C@H](C)[C@@H](O)CC1=O)[C@H](C)C[C@@H]2OC	.	.	.	89.1	.	.	104.6
Cc1cc(C)nc(NS(=O)(=O)c2ccc(NC(=O)CSc3nc(-c4ccccc4)c(C#N)c(=O)[nH]3)cc2)n1	.	.	.	.	.	62	/
CCOC(=O)N=Nc1c2ccccc2c2nc3no[nH]c3nc12	.	.	.	30.6	/	.	109.4
Nc1ccn([C@@H]2O[C@H](CO)[C@@H](O)C2O)c(=O)n1 (stereo partly specified)	.	.	.	.	/	/	/
O=C(c1ccco1)N1CCN(S(=O)(=O)/C=C/c2ccccc2)CC1	.	.	.	29.7	/	.	.
COC(=O)C(C)(C)ONC(=O)Nc1ccccc1Cl	.	.	.	39.0	/	.	.
CN1CCN(Cc2nnnn2Cc2ccccc2)CC1	/	/	.	/	/	.	/
COc1ccc(OC)c(CNc2sc3c(c2C(=O)Nc2cc(OC)ccc2OC)CCC3)c1	/	/	.	/	/	.	/
COC(=O)c1ccc(N2CCN(C(=O)c3ccccc3)CC2)c(NC(C)=O)c1	.	.	.	40.2	/	.	.
C=CCn1c2cc(C)sc2c2cnn(CC(=O)N3CCCCCC3)c(=O)c21	/	/	/	/	/	.	/
N#Cc1c(-c2ccccc2)nc(SCC(=O)Nc2ccccc2)[nH]c1=O	.	.	.	.	.	.	/
c1ccc(-c2nnc(CN3CCN(c4ccccc4)CC3)o2)cc1	.	.	.	.	/	.	/
CC(C)N(C(=O)CSc1ncnc2sc3c(c12)CCCC3)C(C)C	/	/	.	/	/	.	/
COc1cc(OC)cc(C(=O)Nc2cc(-c3nn4c(C)nnc4s3)ccc2C)c1	/	/	.	/	/	.	/
CCOc1ccccc1NC(=O)CSc1ncnc2c1oc1ccccc12	.	.	.	.	/	.	/
SMILES	S1P4 antag	S1P4 ag	EP2 antag	S1P3 antag-1	Insulin prom inh	EP2 mod	S1P3 antag-2
Cc1ccccc1NC(=O)CSc1nnc2c(C)cc3cc4c(cc3n12)OCO4	/	/	.	/	/	.	/
CCc1ccc2[nH]c(=O)c(C(c3nnnn3C(C)(C)C)N3CCN(c4ccccc4F)CC3)cc2c1 (stereo unspecified)	/	/	.	/	/	74	/
COc1ccc(NC(=S)NNC(=O)C2CC2c2ccc(C)cc2)cc1 (stereo unspecified)	.	.	.	32.7	.	.	.
COCCn1c(SCC(=O)Nc2ccc(OC)cc2OC)nc2sc3c(c2c1=O)CCC3	/	/	.	/	/	.	/
COCCCNC(=O)c1c(-c2c(Cl)cccc2Cl)noc1C	/	/	.	/	/	.	/
COc1ccc(N=c2oc3c(OC)cccc3cc2C(=O)NCc2ccco2)cc1OC	.	.	.	.	/	.	/
